Measured values published in ChEMBL document CHEMBL3988442, “University of Dundee, Small-Polar-MMV Screening Library” (2021).

Key:
[1] = target: T1, Aspartate--tRNA(Asp/Asn) ligase (Mycobacterium tuberculosis (strain ATCC 25618 / H37Rv)) (UniProt P9WFW3); experiment: Assay for Asp RNA synthetase-1 from Mycobacterium tuberculosis; assay type: functional; design: scale not given: direction of the effect not stated beside the values; settings: 30 µM; note: in the data most compounds retested in dose-response had high values
T1 sequence (whole entry): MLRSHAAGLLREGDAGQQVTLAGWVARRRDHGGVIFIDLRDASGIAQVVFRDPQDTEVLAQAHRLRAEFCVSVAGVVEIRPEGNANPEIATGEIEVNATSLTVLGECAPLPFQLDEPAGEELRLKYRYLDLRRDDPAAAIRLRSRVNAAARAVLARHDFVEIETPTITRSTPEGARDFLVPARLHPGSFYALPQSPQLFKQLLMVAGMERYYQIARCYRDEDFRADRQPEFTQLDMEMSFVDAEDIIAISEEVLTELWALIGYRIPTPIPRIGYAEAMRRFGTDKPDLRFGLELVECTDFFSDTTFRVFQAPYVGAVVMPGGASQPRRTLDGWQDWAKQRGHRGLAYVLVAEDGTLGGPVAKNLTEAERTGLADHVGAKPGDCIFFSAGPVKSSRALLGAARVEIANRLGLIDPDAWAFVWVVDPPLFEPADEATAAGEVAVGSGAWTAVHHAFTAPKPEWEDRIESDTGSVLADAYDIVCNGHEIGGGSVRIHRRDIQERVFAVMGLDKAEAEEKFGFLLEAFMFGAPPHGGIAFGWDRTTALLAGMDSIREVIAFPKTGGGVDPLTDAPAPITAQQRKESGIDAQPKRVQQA

[2] = target: Shiga toxin 2 (Escherichia coli O157:H7) (UniProt P09385+P09386); experiment: E. coli 0.157:H7 Shiga Toxin SOP - stx2 screening assay; assay type: functional; design: scale not given: direction of the effect not stated beside the values; settings: 30 µM

SMILES | Percent Effect [1] [%] | Percent Effect [2] [%]
CCOC(C)c1nc(CN2CCNCC2)cs1 (stereo unspecified) | -2.26 | -12.7
Cc1nc(N2CCN(C)CC2)ncc1C(=O)N1CC(C)(C)C(C)(O)C1 (stereo unspecified) | 3.48 | -28.2
Cc1n[nH]c(C)c1C1COCCN1C(=O)Cc1cccc(F)c1 (stereo unspecified) | 3.85 | -14.1
CC(C)OCc1ncn2c1CN(Cc1cccs1)CCC2 | 8.33 | -0.247
COc1ccc(C(C)NC(=O)NCCCn2cncn2)cc1F (stereo unspecified) | 7.3 | -14.5
CCOCC(O)CN1CCN(C(=O)c2cccc(F)c2)CC1 (stereo unspecified) | 0.145 | -5.86
O=C(c1cccnc1N1CCOCC1)N1CCCC(n2ccnc2)C1 (stereo unspecified) | -4.5 | 31.6
Cn1ncc2c1C(COCC1CC1)CN(Cc1ccoc1)C2 (stereo unspecified) | -4.51 | -1.73
Cc1cc(C)n(CC2CN(CC(=O)NC3CCCC3)CCO2)n1 (stereo unspecified) | 0.91 | 13.3
COCCCn1ccnc1-c1cnc(OC)nc1 | 2 | -0.356
Cc1cc(N2CCC(N(C)C(=O)Nc3ccccc3)CC2)nc(C)n1 | 7.13 | -20.7
Cc1nc(C)n(C2CCCN(C(=O)c3ccc4c(c3)COC4)C2)n1 (stereo unspecified) | 0.699 | -16.5
COc1cccc(CCNC(=O)CN2CCN(C)CC2C)c1 (stereo unspecified) | 0.495 | 20
CC(C)c1nc2n(n1)CC(NCc1nnc(C(C)C)o1)CC2 (stereo unspecified) | 5.81 | 19.6
O=C(NCC(O)CN1CCc2ccccc2C1)Nc1cccnc1 (stereo unspecified) | -0.98 | -22.8
Cc1cccc(CS(=O)(=O)NCC(O)Cc2ccccc2)c1 (stereo unspecified) | -8.39 | 0.958
Cc1nnc2n1CCN(C(C(=O)NC1CC1)c1ccccc1)C2 (stereo unspecified) | -4.48 | 15.2
O=C(CCc1ccccn1)N1CCN(C(=O)CC2CCCCC2)CC1 | -2.28 | 3.5
CC(C)C(=O)N1CCN(Cc2csc(-c3ncccn3)n2)CC1 | -4.22 | 0.445
CCc1nc(CN2CCCC(N(C)Cc3cnn(C)c3)C2)no1 (stereo unspecified) | 0.747 | -30.2
CNc1ccc(CC2CCCN(C(=O)c3cnc(C)nc3)C2)nn1 (stereo unspecified) | 1.57 | -10.7
Cc1nc(CSCCC(=O)NCc2cccnc2N(C)C)cs1 | 1.66 | -9.97
CC(C)NC(=O)c1ccc2c(c1)nc1n2CCN(c2ccccc2)C1 | 0.0581 | -15.6
CN(C)CCCNC(=O)CNC(=O)N1CCc2c([nH]c3ccccc23)C1 | 4.82 | -42.4

SMILES | Percent Effect [1] [%] | Percent Effect [2] [%]
CCn1ccc(C(=O)NCCCN2CCOCC2)n1 | 8.41 | -55.1
CS(=O)(=O)N1CCC[C@]2(C[C@@H](Oc3ncccc3F)CO2)C1 | 7.67 | -11.6
CS(=O)(=O)NCCCNC(=O)c1cccnc1O | 5.28 | -16.3
Cc1noc(C(C)C)c1C(=O)NCC(c1ccsc1)N(C)C (stereo unspecified) | 3 | -2.68
Cc1nn(C)c(C)c1C1CCCN1C(=O)c1ccc(NC2CC2)nc1 (stereo unspecified) | 2.27 | -36.7
CC(C)(NCC(=O)NCC(F)(F)F)c1ccc2c(c1)OCCO2 | -0.335 | 22.1
COc1ccccc1OCCC(=O)N1CCCC1Cn1cc(C)cn1 (stereo unspecified) | -0.922 | 29.9
CCn1c(C)nnc1CN(C)C1CCN(CCc2ccncc2)C1 (stereo unspecified) | 2.19 | 13.6
CCn1nccc1CNC(=O)NC1CCCCC1 | 11.6 | -68.7
c1ccc(Oc2cc(CNCC3CNc4ccnn4C3)ccn2)cc1 (stereo unspecified) | -8.46 | -36.5
Cc1noc(C)c1C(=O)NCC(C)N(C)C (stereo unspecified) | 1.84 | 30.6
CCN1CCN(S(=O)(=O)c2cc(C)c(Cl)cc2Cl)CC1 | -2.59 | -47.6
Cc1cnn(CCC(=O)N2C[C@H]3CC[C@@H]2CN(CC(=O)N(C)C)C3)c1 | 4.25 | -21.6
Cc1nnc(Nc2cccc(C3CCN(CCO)CC3)n2)s1 | -2.1 | 2.64
Cc1cnn(CCNCc2nc(Cc3ccccc3)no2)c1 | -1.23 | 25
CNC(=O)C1Cn2ccnc2C2(CCN(Cc3cccnc3)CC2)O1 (stereo unspecified) | -0.0764 | 3.87
COc1cccc(-n2c(C)cc(C(=O)NS(C)(=O)=O)c2C)c1 | -1.31 | 4.7
CN(Cc1ccc(Cl)s1)C(=O)NCc1nnc2n1CCC2 | 0 | 27.4
Cc1nc(N(C)C)nc2c1COCC21CCN(C(=O)NC(C)C)C1 (stereo unspecified) | 2.63 | -1.42
COc1c(C2CCCN2C(=O)c2ccnc(N(C)C)c2)c(C)nn1C (stereo unspecified) | 2.59 | 25.8
c1nc2c(c(C3CC3)n1)CCN(CC1CCOC1)CC2 (stereo unspecified) | 3.35 | -6.27
Fc1cccc(-n2ccc(CN3CCCCC3Cn3cncn3)n2)c1 (stereo unspecified) | -3.17 | 17.2
CC(=O)c1cc(CC(=O)NCc2ccc(F)cc2)cs1 | 1.48 | -11.3
Cc1ccc(CNC2CCCc3c2cnn3C)s1 (stereo unspecified) | -2.88 | 1.56
